“And” between values parts separate entries of the source, which are not always exact repeats. Equal entries are not always repeated. Unmarked numbers belong to inactive results. The source made the active and inactive calls.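 How the source made its calls: active means inhibition at or above 50% relative to wild type and mutant plate controls; inactive means inhibition below 50%.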
Test: inhibitors of Chlamydomonas gravitaxis, primary screen, whole organism, Chlamydomonas reinhardtii, WT vs cilia-less mutant, absorbance, 96-well (AID 463189);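 further: 0% = wild type cc124 cells in DMSO and 100% = ciliumless bld1 mutant cells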
Conditions: OD600 absorbance, 2 days, at 10 µM, hits give high values
`Cn1cnc([N+](=O)[O-])c1Sc1ncnc2nc[nH]c12` showed an inhibition of -2.23%.
In the case of `COc1cc2ncnc(Nc3cccc(Cl)c3)c2cc1OC`, the inhibition is reported as -7.15%.
Work on `NCCS` yielded an inhibition of 8.28%.
In the case of `NC(=S)NCCCC(N)C(=O)O` (stereo not given), the inhibition is reported as 0.102%.
Molecule `COc1cc2c(cc1OC)[C@@H](c1ccccc1)CN(C)CC2` has an inhibition of 8.36%.
In the case of `Oc1ccc(O)cc1`, the inhibition is reported as 0.661%.
Molecule `Cc1cccc(C)c1OCC(N)C(C)C` (stereo not given) has an inhibition of 9.25%.
Molecule `O=C(O)CCC(=O)N1CCCC1C(=O)O` (stereo not given) has an inhibition of 0.347%.
For `Nc1nc2c(nc(Br)n2C2OC3COP(=O)(O)O[C@@H]3C2O)c(=O)[nH]1` (stereo not given in full), the inhibition was 2.8%.
Work on `Cc1nc2c([nH]1)c(=O)n(C)c(=O)n2Cc1ccco1` yielded an inhibition of 0.516%.
For `NS(=O)(=O)c1cc2c(cc1Cl)NC(C1CC3C=CC1C3)NS2(=O)=O` (stereo not given), the inhibition was -0.288%.
For `Fc1ccc(C(OCCCc2cnc[nH]2)c2ccc(F)cc2)cc1`, the inhibition was -0.416%.
`O=C1N(c2ccccc2)c2ccccc2C1(Cc1ccncc1)Cc1ccncc1` showed an inhibition of -3.34%.
Work on `NCCCCNS(=O)(=O)c1cccc2c(Cl)cccc12` yielded an inhibition of -1.51%.
With `N[C@@H](Cc1c[nH]c2ccccc12)C(=O)O` the inhibition was 5.27%.
`Nc1ccn([C@H]2CC[C@@H](CO)O2)c(=O)n1` gave an inhibition of -7.35%.
`NCCC(=O)NCCc1cnc[nH]1` gave an inhibition of 3.88%.
Work on `NC(N)=N/N=C/c1c(Cl)cccc1Cl` yielded an inhibition of 3.64%.
For `CC(C)(C)NCC(O)c1ccc(O)c(CO)c1` (stereo not given), the inhibition was 2.6% and 2.52%.
`O=c1c(O)c(-c2ccc(O)c(O)c2)oc2cc(O)cc(O)c12` showed an inhibition of 2.39%.
`NC(=O)c1cnccn1` gave an inhibition of 1.54%.
In the case of `C[N+](C)(CCCCCC[N+](C)(C)CCCN1C(=O)c2cccc3cccc(c23)C1=O)CCCN1C(=O)c2cccc3cccc(c23)C1=O`, the inhibition is reported as 101% (active).
`Cn1c(=O)c2[nH]c(-c3ccc(S(=O)(=O)O)cc3)nc2n(C)c1=O` showed an inhibition of -2.33%.
`CCN(CC)CCCCCCCCOC(=O)c1cc(OC)c(OC)c(OC)c1` showed an inhibition of 24.5%.
For `Cc1ccccc1N1CCN(S(=O)(=O)C[C@]23CCC(CC2NC(=O)[C@@H](N)CCS(C)(=O)=O)C3(C)C)CC1` (stereo not given in full), the inhibition was 3.4%.
Work on `O=c1c2ccccc2nc2n1CCc1c-2[nH]c2ccccc12` yielded an inhibition of 2.73%.
For `COc1[nH]c2ccc(F)cc2c1C(=O)OCC1CCN(CCNS(C)(=O)=O)CC1`, the inhibition was -12.7%.
`CC(C)NC[C@@H](O)c1ccc(O)c(O)c1` showed an inhibition of 3.12%.
For `N#CC(C#N)=C(N)/C(C#N)=C/c1ccc(O)cc1`, the inhibition was 5.33%.
Molecule `C[C@@H](NCCc1ccc(O)cc1)[C@@H](O)c1ccc(O)cc1` has an inhibition of 2.54%.
In the case of `CC(N)(Cc1ccc(O)cc1)C(=O)O` (stereo not given), the inhibition is reported as 1.6%.
Work on `C[C@H](Cc1ccc(O)c(O)c1)[C@@H](C)Cc1ccc(O)c(O)c1` yielded an inhibition of -6.71%.
Molecule `CC(C)NCC(O)COc1cccc2ccccc12` (stereo not given) has an inhibition of 6.9%.
Molecule `CC#C[C@]1(O)CC[C@H]2[C@@H]3CCC4=CC(=O)CCC4=C3[C@@H](c3ccc(N(C)C)cc3)C[C@@]21C` has an inhibition of 1.39%.
`COc1ccc2c(c1)CCC1C2CC[C@@]2(C)C1CC[C@@H]2NCCCCCCN1C(=O)C=CC1=O` (stereo not given in full) showed an inhibition of 1.37%.
`CC[C@@H]1Cc2cc(O)ccc2C2=C1c1ccc(O)cc1C[C@H]2CC` gave an inhibition of 0.094%.
For `CC(C)(C)c1ccc(S(=O)(=O)/C=C/C#N)cc1`, the inhibition was 155% (active).
With `C=C/C(C)=C/[C@@]1(C)SC(=O)C(C)=C1O` the inhibition was 5.01%.
For `CCCn1c(=O)c2[nH]c(-c3ccc(S(=O)(=O)O)cc3)nc2n(CCC)c1=O`, the inhibition was 1.25%.
Molecule `O=C(O)CCCCCCCC(=O)O` has an inhibition of 5.5%.
